# Source: PubChem (National Center for Advancing Translational Sciences (NCATS))
# Only some compounds are listed: those with a hit (about 18% of all), similar ones and a draw of the others.
# IL-1B inflam inh: inflammasome signaling inhibition, IL-1 beta readout. THP-1 LPS/ATP IL-1B secretion, AlphaLISA, 16 h; stronger effect = lower value. activity change, % at 57.5 µM. AID 743279. 4.7% of 360,000 active; in the data active = activity change below about -50%; inconclusive = mostly about -30% to -49%
#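 Secreted IL-1B measured by AlphaLISA bead assay after 16 h compound exposure of THP-1 cells; compounds (final up to 57.5 uM) added 1 h before LPS (250 ng/mL) and ATP (1.25 mM) stimulation; lower signal means less secretion.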
# DT40 TDP1 no CPT: qHTS for Inhibitors of human tyrosyl-DNA phosphodiesterase 1 (TDP1): qHTS in cells in absence of CPT. 15% of 420,000 active. DT40 Tdp1-/- hTDP1 cells, no CPT, ATP luminescence, 48 h. Potency, µM (doses to about 46.2 µM), for inactives: top-dose activity change, negative = growth inhibition, actives largely listed as inhibitors; also: potency is read from the fitted curve at half-maximal effect; nearly all actives have a fitted effect of over 55% in size
#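 Chicken DT40 Tdp1-/- cells complemented with human TDP1, screened without camptothecin (DMSO vehicle only), 400 cells/well. Compounds pin-transferred, cells incubated at 37 °C for at least 48 hr. Growth read as ATP-dependent luminescence (CellTiter-Glo, 30 min at RT).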
# DT40 TDP1 CPT: DT40-hTDP1 cell growth loss with CPT. chicken DT40 Tdp1-/-;hTDP1 cells + 20 nM CPT, ATP luminescence, 48 h. Potency, µM (titrated, usually from 46.2 µM), inactives show at the highest dose activity change, negative = growth inhibition, actives largely listed as inhibitors. 12% of 420,000 active. AID 686979; also: potency is read from the fitted curve at half-maximal effect; nearly all actives have a fitted effect of over 55% in size
#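 Cell growth measured by CellTiter-Glo luminescence after a minimum 48 h, 37 C compound exposure with 20 nM CPT in Tdp1-knockout DT40 cells stably expressing hTDP1, seeded 400/well; qHTS titration format.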
# Gal4-VP16 FLuc: counter-screen for ROR gamma inhibitors: Gal4-VP16 reporter | Drosophila S2 Gal4-VP16 UAS-luciferase, luminescence, 20 h | Potency, µM (doses to about 53.6 µM), for the others: top-dose activity, negative = inhibition, hits mostly inhibitors | 3.5% of 310,000 active | AID 2546;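 also: Gal4-VP16 expression switched on by copper sulfate through the metallothionein promoter; potency is read from the fitted curve at half-maximal effect; nearly all actives have a fitted effect of over 50% in size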
# LDHA inh: blocks human lactate dehydrogenase A. P00338. purified LDHA, NADH/diaphorase-resazurin fluorescence; stronger effect = lower value. activity change, % (values are at about 110 or 230 µM). 0.15% of 480,000 active; in the data active = activity change below about -30%; inconclusive = mostly about -25% to -30%;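 also: plate controls were DMSO wells for no effect and wells without enzyme for full effect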
#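 LDH5 2 nM; NADH 0.06 mM, pyruvate 0.2 mM; 200 mM Tris pH 7.4, EDTA, Tween-20; 5 min RT. Detection: diaphorase 0.133 mg/mL + resazurin 37 µM, fluorescence ex540/em590 at 0 and 20 min; normalized to enzyme-free and DMSO wells.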
# RORgamma inh: inhibitors of mouse ROR gamma transcriptional activity. P51450. Drosophila S2 Gal4-RORgamma UAS-luciferase reporter, 20 h. Potency, µM (top dose mostly 53.6 µM), for inactives: top-dose activity change, negative = inhibition, actives largely listed as inhibitors. 5.4% of 310,000 active; also: potency is read from the fitted curve at half-maximal effect; nearly all actives have a fitted effect of over 60% in size
# Target sequence (P51450 whole entry, looked up, the tested form may be a part): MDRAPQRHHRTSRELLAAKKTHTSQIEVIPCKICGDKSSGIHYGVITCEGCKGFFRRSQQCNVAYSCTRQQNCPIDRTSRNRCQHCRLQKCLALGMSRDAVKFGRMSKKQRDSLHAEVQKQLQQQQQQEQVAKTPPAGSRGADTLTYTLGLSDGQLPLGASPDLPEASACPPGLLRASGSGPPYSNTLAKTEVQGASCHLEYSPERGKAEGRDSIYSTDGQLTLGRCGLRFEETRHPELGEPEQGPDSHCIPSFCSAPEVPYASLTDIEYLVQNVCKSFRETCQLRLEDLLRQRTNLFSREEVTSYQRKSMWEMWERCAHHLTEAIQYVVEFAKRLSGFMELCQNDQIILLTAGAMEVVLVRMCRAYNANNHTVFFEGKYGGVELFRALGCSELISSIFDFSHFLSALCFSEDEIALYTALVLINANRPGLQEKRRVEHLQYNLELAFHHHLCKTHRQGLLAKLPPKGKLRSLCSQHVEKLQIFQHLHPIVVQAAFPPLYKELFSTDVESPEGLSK
#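 ROR gamma transcriptional activity was tracked as Gal4-UAS luciferase output in stably transfected Drosophila Schneider cells, with compound added 1 hr before 700 uM copper sulfate induction and a 20 hr ambient-temperature incubation.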
# Numbers without * were called inactive; ? = inconclusive; · = not tested or not shown; [ ] = remark or other dose. Unless noted, calls follow the shape of the dose curve; as a rule, active = well fitted curve in the direction sought with a large enough effect; inconclusive = small, poorly fitted or top-dose-only effect, or another doubt; inactive = no such curve, though single readings can be large; an effect the other way counts as inactive or inconclusive. Unless noted, % is scaled to controls: 0 for no effect and ±100 for the full control effect.
SMILES,IL-1B inflam inh,DT40 TDP1 no CPT,DT40 TDP1 CPT,Gal4-VP16 FLuc,LDHA inh,RORgamma inh
CC(=O)Nc1ccc(C(=O)CCl)cc1,-104*,2.1µM*,1.5µM*,?,-8,4.5µM*
CSc1nc(C(C)C)nc(C)c1C(=O)Nc1cc(Cl)ccc1C,·,·,·,·,3,·
COc1cc(Br)c(C=O)cc1OC,·,·,·,·,-1,·
Cc1noc(C)c1-c1ccc(C(=O)NCc2ccc(Cl)cc2)c2occc12,?,?,?,·,-8,·
CCOc1ccc2[nH]c(=O)c(CN(Cc3ccc(C)cc3)C(=O)N3CCCC3)cc2c1,1,21µM*,?,-2%,-4,-8%
Cc1cc(C)c(COCc2cc(/C=N/O)c(C)cc2C)cc1/C=N/O,-83*,?,?,-29%,3,-43%
Cc1cc(C)c(S(=O)(=O)N2CCOC23CCN(C(=O)c2ccc(F)c(F)c2)CC3)c(C)c1,·,·,·,·,1,·
CC(C)NC(=O)C1(C)CCN1CCC(=O)c1ccccc1 (stereo unspecified),8,13µM*,13µM*,·,-1,·
Cc1c(C(=O)NCCCN2CCOCC2)oc2c1C1(CCC2)SCCS1,0,23µM*,12µM*,2%,5,31%
O=C1CN(C(=O)c2ccco2)C(c2ccccc2)c2cc(Cl)ccc2N1 (stereo unspecified),11,16µM*,16µM*,12%,-4,?
Cc1cc(N2C(=O)CCS2(=O)=O)ccc1S(=O)(=O)NC(C)C,·,·,·,·,-7,·
N#CC1=C(N)OC2=C(C(=O)CC(c3ccccc3)C2)C1C1CCCCC1 (stereo unspecified),·,·,·,·,14,·
CCOC(=O)c1c(C)[nH]c(N=Nc2ccccc2)c1C,-3,23µM*,?,?,0,?
O=C(NCCN1CCC(n2c(=O)[nH]c3ccccc32)CC1)c1ccc(Cl)c(Cl)c1,·,18µM*,?,·,0,·
COc1ccc(C(=O)Nc2ccc3c4c(cccc24)CC3)cc1,-5,?,-10%,15%,0,21%
CC(C(=O)Nc1nc2ccccc2[nH]1)N1C(=O)C2CC=CCC2C1=O (stereo unspecified),0,-8%,-2%,-6%,-6,10µM*
O=C(COC(=O)c1cc(S(=O)(=O)N2CCCCC2)ccc1N1CCOCC1)c1ccccc1Cl,-1,-28%,-14%,·,1,·
COc1cc2oc3ccccc3c2cc1N(CC(=O)N(C)C)S(=O)(=O)c1ccccc1,10,?,-61%,20%,-2,-16%
CN(CC(=O)Nc1ccc(F)c(F)c1F)C(=O)c1ccc2c(c1)NC(=O)CS2,47,?,?,·,0,·
CN(Cc1ccccc1)C(=O)CNC(=O)C1CCCN(S(=O)(=O)c2ccc(F)cc2)C1 (stereo unspecified),·,·,·,·,-13,·
O=c1c2sc3ccccc3c2n(Cc2cccc(C(F)(F)F)c2)c(=O)n1-c1ccccc1,·,13µM*,?,·,-17,·
Cc1cccn2cc(-c3ccc(F)cc3)nc12,7,?,-16%,?,-12,?
CCc1ccc(C(=O)C2CC(=O)Nc3c2c(C)nn3-c2ccc(C)c(Cl)c2)s1 (stereo unspecified),·,·,·,·,-1,·
Cc1nnc(NC(=O)CSc2nnc(C3CC3)n2C(C)C)s1,·,·,·,·,3,·
